# Test results: PubChem BioAssay AID1159580 (chemical genetic matrix, 2015)
# Hit rate of the full screen: of about 5,500 compounds, about 2,000 (36%) were called active. About 18% were inconclusive and are not listed. Some of the results follow. Unmarked numbers belong to inactive results. No stated cut-off is given here; in the data, active means normalized growth mostly below about 0.91 (no sharp cut-off); inconclusive means no clear call, values can overlap the other calls; inactive means mostly above about 0.92.
# Test: chemical genetic growth profiling, strain panel (AID 1159580);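 further: tested at 20 µM; growth read once vehicle control cultures reached saturation at 30 °C; 1 = growth at the plate median or of vehicle wells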
# Conditions: growth OD
# [1] = S. cerevisiae deletion strains, locus YMR307W, strain GAS1, stronger effect = lower value
structure (smiles),measurement,setting,value
NC/C=C\C(=O)O,normalized growth,"S. cerevisiae deletion strains, locus YAL013W, strain DEP1, stronger effect = lower value",1
same,normalized growth,"S. cerevisiae deletion strains, locus YAL040C, strain CLN3, stronger effect = lower value",0.994
same,normalized growth,"S. cerevisiae deletion strains, locus YER002W, strain NOP16, stronger effect = lower value",1.01
same,normalized growth,"S. cerevisiae deletion strains, locus YGR229C, strain SMI1, stronger effect = lower value",1.02
same,normalized growth,[1],1
same,normalized growth,"S. cerevisiae deletion strains, locus YNL175C, strain NOP13, stronger effect = lower value",1
same,normalized growth,"S. cerevisiae deletion strains, locus YNL197C, strain WHI3, stronger effect = lower value",0.985
same,normalized growth,"S. cerevisiae deletion strains, locus YNL224C, strain SQS1, stronger effect = lower value",0.993
same,normalized growth,"S. cerevisiae deletion strains, locus YOR083W, strain WHI5 (second series), stronger effect = lower value",1.02
CCC(C)c1cnc(CC(C)C)c(=O)n1O (stereo unspecified),normalized growth,"S. cerevisiae deletion strains, locus YBR021W, strain FUR4, stronger effect = lower value",1.01
same,normalized growth,"S. cerevisiae deletion strains, locus YBR229C, strain ROT2, stronger effect = lower value",1.01
same,normalized growth,"S. cerevisiae deletion strains, locus YCL029C, strain bik1, stronger effect = lower value",1.02
same,normalized growth,"S. cerevisiae deletion strains, locus YDL035C, strain GPR1, stronger effect = lower value",0.818 (active)
same,normalized growth,"S. cerevisiae deletion strains, locus YDL074C, strain BRE1, stronger effect = lower value",0.876
same,normalized growth,"S. cerevisiae deletion strains, locus YDL101C, strain DUN1, stronger effect = lower value",1.02
same,normalized growth,"S. cerevisiae deletion strains, locus YDL134C, strain PPH21, stronger effect = lower value",1.04
same,normalized growth,"S. cerevisiae deletion strains, locus YDL185W, strain tfp1, stronger effect = lower value",0.231 (active)
same,normalized growth,"S. cerevisiae deletion strains, locus YDL192W, strain arf1, stronger effect = lower value",0.933
same,normalized growth,"S. cerevisiae deletion strains, locus YDR101C, strain arx1, stronger effect = lower value",0.993
same,normalized growth,"S. cerevisiae deletion strains, locus YDR162C, strain NBP2, stronger effect = lower value",0.545 (active)
same,normalized growth,"S. cerevisiae deletion strains, locus YDR318W, strain mcm21, stronger effect = lower value",1.03
same,normalized growth,"S. cerevisiae deletion strains, locus YDR388W, stronger effect = lower value",1.02
same,normalized growth,"S. cerevisiae deletion strains, locus YDR502C, strain sam2, stronger effect = lower value",0.967
same,normalized growth,"S. cerevisiae deletion strains, locus YEL061C, strain CIN8, stronger effect = lower value",0.846 (active)
same,normalized growth,"S. cerevisiae deletion strains, locus YER110C, stronger effect = lower value",1.02
same,normalized growth,"S. cerevisiae deletion strains, locus YER155C, strain BEM2, stronger effect = lower value",1.01
same,normalized growth,"S. cerevisiae deletion strains, locus YER167W, strain BCK2, stronger effect = lower value",0.998
same,normalized growth,"S. cerevisiae deletion strains, locus YGL078C, strain dbp3, stronger effect = lower value",0.87 (active)
same,normalized growth,"S. cerevisiae deletion strains, locus YGL086W, strain mad1, stronger effect = lower value",0.946
same,normalized growth,"S. cerevisiae deletion strains, locus YGL248W, strain PDE1, stronger effect = lower value",1.04
same,normalized growth,"S. cerevisiae deletion strains, locus YGR078C, strain PAC10, stronger effect = lower value",0.905
same,normalized growth,"S. cerevisiae deletion strains, locus YGR135W, strain pre9, stronger effect = lower value",0.977
same,normalized growth,"S. cerevisiae deletion strains, locus YGR252W, strain gcn5, stronger effect = lower value",1.1
same,normalized growth,"S. cerevisiae deletion strains, locus YHR079C, strain IRE1 (second series), stronger effect = lower value",1.02
same,normalized growth,"S. cerevisiae deletion strains, locus YHR094C, strain hxt1, stronger effect = lower value",1.01
same,normalized growth,"S. cerevisiae deletion strains, locus YHR129C, strain ARP1, stronger effect = lower value",0.894 (active)
same,normalized growth,"S. cerevisiae deletion strains, locus YHR200W, strain rpn10, stronger effect = lower value",0.961
same,normalized growth,"S. cerevisiae deletion strains, locus YIL066C, strain RNR3, stronger effect = lower value",0.994
same,normalized growth,"S. cerevisiae deletion strains, locus YIL073C, strain SPO22, stronger effect = lower value",1.18
same,normalized growth,"S. cerevisiae deletion strains, locus YIL125W, strain kgd1, stronger effect = lower value",0.815 (active)
same,normalized growth,"S. cerevisiae deletion strains, locus YIR030C, strain dcg1, stronger effect = lower value",1.01
same,normalized growth,"S. cerevisiae deletion strains, locus YJL095W, strain BCK1, stronger effect = lower value",0.981
same,normalized growth,"S. cerevisiae deletion strains, locus YJL134W, strain LCB3, stronger effect = lower value",0.993
same,normalized growth,"S. cerevisiae deletion strains, locus YJL168C, strain set2, stronger effect = lower value",1.02
same,normalized growth,"S. cerevisiae deletion strains, locus YJL187C, strain SWE1 (second series), stronger effect = lower value",1.01
same,normalized growth,"S. cerevisiae deletion strains, locus YJR043C, strain POL32, stronger effect = lower value",0.645 (active)
same,normalized growth,"S. cerevisiae deletion strains, locus YJR075W, strain HOC1, stronger effect = lower value",0.837 (active)
same,normalized growth,"S. cerevisiae deletion strains, locus YKL009W, strain mrt4, stronger effect = lower value",0.936
same,normalized growth,"S. cerevisiae deletion strains, locus YKL068W, stronger effect = lower value",0.864 (active)
same,normalized growth,"S. cerevisiae deletion strains, locus YKL085W, strain MDH1 (second series), stronger effect = lower value",0.771 (active)
same,normalized growth,"S. cerevisiae deletion strains, locus YKL085W, strain MDH1, stronger effect = lower value",0.771 (active)
same,normalized growth,"S. cerevisiae deletion strains, locus YKR001C, strain vps1, stronger effect = lower value",0.963
same,normalized growth,"S. cerevisiae deletion strains, locus YLR039C, strain RIC1, stronger effect = lower value",0.771
same,normalized growth,"S. cerevisiae deletion strains, locus YLR058C, strain SHM2, stronger effect = lower value",1.02
same,normalized growth,"S. cerevisiae deletion strains, locus YLR102C, strain apc9, stronger effect = lower value",1.02
same,normalized growth,"S. cerevisiae deletion strains, locus YLR262C, strain YPT6, stronger effect = lower value",0.806
same,normalized growth,"S. cerevisiae deletion strains, locus YLR268W, strain sec22, stronger effect = lower value",1.01
same,normalized growth,"S. cerevisiae deletion strains, locus YLR371W, strain rom2, stronger effect = lower value",1.04
same,normalized growth,"S. cerevisiae deletion strains, locus YLR418C, strain cdc73, stronger effect = lower value",0.991
same,normalized growth,"S. cerevisiae deletion strains, locus YML016C, strain PPZ1, stronger effect = lower value",1.01
same,normalized growth,"S. cerevisiae deletion strains, locus YML032C, strain rad52, stronger effect = lower value",1.01
same,normalized growth,"S. cerevisiae deletion strains, locus YML124C, strain tub3, stronger effect = lower value",1.02
same,normalized growth,"S. cerevisiae deletion strains, locus YMR078C, strain ctf18, stronger effect = lower value",1.01
same,normalized growth,"S. cerevisiae deletion strains, locus YMR223W, strain ubp8, stronger effect = lower value",1.01
same,normalized growth,[1],0.534 (active)
same,normalized growth,"S. cerevisiae deletion strains, locus YNL067W, strain RPL9B, stronger effect = lower value",0.955
same,normalized growth,"S. cerevisiae deletion strains, locus YNL153C, strain GIM3, stronger effect = lower value",0.881
same,normalized growth,"S. cerevisiae deletion strains, locus YNL233W, strain BNI4, stronger effect = lower value",0.969
same,normalized growth,"S. cerevisiae deletion strains, locus YNL250W, strain rad50, stronger effect = lower value",0.906
same,normalized growth,"S. cerevisiae deletion strains, locus YNL271C, strain bni1, stronger effect = lower value",0.78 (active)
same,normalized growth,"S. cerevisiae deletion strains, locus YNL298W, strain CLA4, stronger effect = lower value",0.708 (active)
same,normalized growth,"S. cerevisiae deletion strains, locus YNL307C, strain MCK1, stronger effect = lower value",1.02
same,normalized growth,"S. cerevisiae deletion strains, locus YNL322C, strain KRE1, stronger effect = lower value",0.579 (active)
same,normalized growth,"S. cerevisiae deletion strains, locus YNR052C, strain pop2, stronger effect = lower value",1.03
same,normalized growth,"S. cerevisiae deletion strains, locus YOL006C, strain TOP1, stronger effect = lower value",1.21
same,normalized growth,"S. cerevisiae deletion strains, locus YOL012C, strain htz1",0.477
same,normalized growth,"S. cerevisiae deletion strains, locus YOL147C, strain pex11, stronger effect = lower value",1
same,normalized growth,"S. cerevisiae deletion strains, locus YOR061W, strain CKA2, stronger effect = lower value",0.997
same,normalized growth,"S. cerevisiae deletion strains, locus YOR069W, strain VPS5, stronger effect = lower value",0.998
same,normalized growth,"S. cerevisiae deletion strains, locus YOR136W, strain idh2, stronger effect = lower value",1.03
same,normalized growth,"S. cerevisiae deletion strains, locus YOR144C, strain elg1, stronger effect = lower value",1.01
same,normalized growth,"S. cerevisiae deletion strains, locus YOR184W, strain ser1, stronger effect = lower value",0.957
same,normalized growth,"S. cerevisiae deletion strains, locus YOR316C, strain cot1, stronger effect = lower value",1.03
same,normalized growth,"S. cerevisiae deletion strains, locus YPL055C, strain LGE1, stronger effect = lower value",0.548 (active)
same,normalized growth,"S. cerevisiae deletion strains, locus YPL241C, strain CIN2, stronger effect = lower value",0.717 (active)
same,normalized growth,"S. cerevisiae deletion strains, locus YPR119W, strain clb2, stronger effect = lower value",1.01
same,normalized growth,"S. cerevisiae deletion strains, locus YPR141C, strain kar3, stronger effect = lower value",0.844 (active)
same,normalized growth,"S. cerevisiae deletion strains, locus YPR163C, strain tif3, stronger effect = lower value",1.02
same,normalized growth,"S. cerevisiae deletion strains, locus YPR167C, strain met16, stronger effect = lower value",1.01
same,normalized growth,"S. cerevisiae deletion strains, strain wtn01, stronger effect = lower value",0.902
same,normalized growth,"S. cerevisiae strains, strain wild type, stronger effect = lower value",0.275 (active)
